L3MBTL1 block: qHTS Assay for the Inhibitors of L3MBTL1. Lethal(3)malignant brain tumor-like protein 1 (Homo sapiens), Q9Y468. AlphaScreen L3MBTL1–H3K9me1 peptide binding. Potency, µM (series often up to 57.1 µM), inactives show top-dose activity, negative = inhibition, actives largely listed as inhibitors. hit rate 0.66% among 230,000; note: potency is the fitted concentration of half-maximal effect; % is set by controls: 0 for no effect and ±100 for the full control effect; nearly all actives have a fitted effect of over 60% in size
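L3MBTL1 (50 nM) pre-complexed 30 min with biotinylated H3(1-15)K9me1 peptide (75 nM), then compounds added for 30 min at room temperature; AlphaScreen streptavidin donor/nickel chelate acceptor beads (10 ug/mL final) read after 30 min dark incubation.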
HP1b binding inh: HTS for Inhibitors of HP1-beta Chromodomain Interactions with Methylated Histone Tails; Chromobox protein homolog 1 (Homo sapiens), P83916; AlphaScreen HP1-beta / biotin-H3K9me3 peptide binding; Potency, µM (highest dose often 114 µM), inactives show at the highest dose activity change, negative = inhibition, actives largely listed as inhibitors; AID 540317, 2011; hit rate 0.56% among 390,000; note: potency is the fitted concentration of half-maximal effect; nearly all actives have a fitted effect of over 70% in size
Target sequence (P83916 whole entry, looked up): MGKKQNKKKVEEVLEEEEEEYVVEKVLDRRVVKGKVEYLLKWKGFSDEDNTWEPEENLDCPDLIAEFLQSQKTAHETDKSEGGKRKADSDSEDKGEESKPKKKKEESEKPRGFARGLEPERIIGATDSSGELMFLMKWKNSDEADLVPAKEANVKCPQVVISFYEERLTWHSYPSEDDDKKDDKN
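Compound inhibition of the preformed complex between 50 nM HP1-beta and 50 nM biotinylated H3K9me3 peptide was read by AlphaScreen. Buffer was PBS pH 7.4 with 0.01% Tween-20. Incubations ran 30 min at room temperature, with 10 ug/mL donor/acceptor beads.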
BAZ2B block: qHTS Assay for Inhibitors of BAZ2B; AlphaScreen BAZ2B-H3K14Ac peptide displacement; Bromodomain adjacent to zinc finger domain protein 2B (Homo sapiens), Q9UIF8; hit rate 4.4% among 360,000; AID 504333, 2011; Potency, µM (series often up to 114 µM), inactives show top-dose activity change, negative = inhibition, usual class: inhibitors; note: potency is the fitted concentration of half-maximal effect; % is set by controls: 0 for no effect and ±100 for the full control effect; nearly all actives have a fitted effect of over 60% in size
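Multi-concentration screen (max 110 uM) measuring displacement of acetylated histone H3 peptide from BAZ2B by AlphaScreen, using 50 nM protein, 50 nM peptide and 10 ug/mL streptavidin donor plus Ni-chelate acceptor beads.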
PI5P4Ka inh: qHTS for Inhibitors of phosphatidylinositol 5-phosphate 4-kinase (PI5P4K); hit rate 1.2% among 330,000; AID 652105, 2013; PI5P4Kalpha enzyme, ADP-Glo luminescence, 60 min; hits give low values; max response, %; active = max response of -50% or lower; inconclusive = between -30% and -50%; inactive = -30% or higher; note: value at the top dose of about 77 µM; % is set by controls: 0 for no effect and ±100 for the full control effect
Target sequence (P48426 whole entry, looked up): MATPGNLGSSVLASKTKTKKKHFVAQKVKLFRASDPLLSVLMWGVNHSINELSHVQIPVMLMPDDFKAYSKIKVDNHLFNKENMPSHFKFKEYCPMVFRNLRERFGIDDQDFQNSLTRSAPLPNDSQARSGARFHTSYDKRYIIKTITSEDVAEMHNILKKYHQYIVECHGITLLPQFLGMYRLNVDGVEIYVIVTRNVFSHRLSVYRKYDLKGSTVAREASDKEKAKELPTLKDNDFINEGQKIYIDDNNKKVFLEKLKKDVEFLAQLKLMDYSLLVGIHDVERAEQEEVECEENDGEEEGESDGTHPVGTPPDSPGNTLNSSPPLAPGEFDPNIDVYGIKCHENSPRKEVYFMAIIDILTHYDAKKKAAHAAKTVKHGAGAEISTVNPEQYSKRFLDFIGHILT
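qHTS, 1536-well: enzyme/substrate mix, compound by pin tool, 5 microM ATP final; RT 60 min; ADP-Glo reagents 1 (45 min) then 2 (30 min); luminescence.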
JMJD2A Tudor inh: qHTS Assay for Inhibitors of JMJD2A-Tudor Domain; Potency, µM (doses to about 114 µM), inactives show at the highest dose activity change, negative = inhibition, most hits filed as inhibitors; Lysine-specific demethylase 4A (Homo sapiens), O75164; hit rate 4.4% among 390,000; AlphaScreen JMJD2A-Tudor / H3K4me3 peptide binding; note: potency is the fitted concentration of half-maximal effect; % is set by controls: 0 for no effect and ±100 for the full control effect; nearly all actives have a fitted effect of over 50% in size
G9a inh: qHTS Assay for Inhibitors of Histone Lysine Methyltransferase G9a; Histone-lysine N-methyltransferase EHMT2 (Homo sapiens), Q96KQ7; G9a H3K9 monomethylation, AlphaScreen, 2 h; Potency, µM (doses to about 102 µM), for inactives: top-dose activity, negative = inhibition, hits mostly inhibitors; hit rate 8.8% among 350,000; note: potency is the fitted concentration of half-maximal effect; % is set by controls: 0 for no effect and ±100 for the full control effect; nearly all actives have a fitted effect of over 75% in size
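AlphaScreen read-out: biotin-H3K9 peptide (500 nM) methylation by 20 nM enzyme with 20 uM SAM, 2 h at room temperature after 15 min compound preincubation; anti-monomethyl H3K9 antibody plus donor/acceptor beads, 10 min dark.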
* marks the source's active call; other numbers are inactive results; ? = inconclusive; . = no result given; [ ] = dose if it differs, or a comment. A selection: hits, their analogues and other compounds. The true share with any hit is near 11%. Unless noted, calls come from the whole dose curve; as a rule, active = well fitted inhibition curve with a large enough effect; inconclusive = small, poorly fitted or top-dose-only effect; inactive = no such curve, though single readings can be large or run the other way.

SMILES	L3MBTL1 block	HP1b binding inh	BAZ2B block	PI5P4Ka inh	JMJD2A Tudor inh	G9a inh
O=c1c2oc3ccccc3c2[nH]c(=S)n1-c1ccc(F)cc1	.	37%	.	4	6%	50µM*
O=C(Nc1ccc(NC(=O)c2ccc(Cl)cc2Cl)cc1)c1ccc2c(c1)OCO2	.	29%	12%	-2	1%	3%
Cc1ccc(C)c(NC(=S)NCc2ccccc2)c1	-7%	31%	-25%	1	-12%	24%
CC[C@H](C)C1OC(=O)[C@@H](C)[C@@H](CC)NC(=O)[C@H](C)N(C)C(=O)C(C)(C)C(=O)C(C)NC(=O)[C@H](Cc2ccc(OC)cc2)N(C)C(=O)[C@H](C(C)C)N(C)C(=O)CNC(=O)[C@H](CC(C)C)N(C)C(=O)CNC1=O (stereo partly specified)	.	.	.	4	.	.
CCN=c1scc(C)n1/N=C/c1cc(Br)c(O)c(OC)c1	.	?	13µM*	-6	79µM*	10µM*
O=C(COC(=O)c1ccccn1)Nc1cccc(Cl)c1Cl	-2%	38%	?	-6	3%[57.1 µM]	50µM*
Cc1oc(-c2ccccc2)cc1C(=O)Nc1cccc(/C=C\C(=O)O)c1	.	12%	-35%	0	-22%	45µM*
COC(=O)c1ccc(N2C(=O)Cc3cc(OC)c(OC)cc3C2c2ccc(F)cc2)cc1 (stereo unspecified)	.	-11%	-27%	.	-34%	?
O=C(Nc1ccc(F)c(Cl)c1)c1cc(S(=O)(=O)N2CCCc3ccccc32)ccc1F	.	51%	12%	.	-10%	29%[59 µM]
CC(C)(C)C1CCC(=NNC(=O)CC(=O)NCc2ccccc2)CC1 (stereo unspecified)	2%	41%	5%	1	-1%	?
O=[N+]([O-])c1ccc2c(c1)[nH]c(=S)n2-c1ccccc1	1%	-11%	?	-22	?	3.2µM*
Fc1ccc(-n2ncc3c(Nc4ccc(Oc5ccc(Cl)cc5)cc4)ncnc32)cc1	.	28%	-2%	.	2%	5%[59 µM]
CCOC(=O)N1CCC(NC(=O)c2ccc3c(c2)N(Cc2ccccc2C)C(=O)c2ccccc2S3=O)CC1 (stereo unspecified)	.	7%	-20%	.	-28%	2%[59 µM]
O=C(O)c1ccc(COc2ccc3ccccc3c2/C=C2/NC(=O)N(Cc3ccc(F)cc3)C2=O)cc1	?	?	28µM*	5	20µM*	?
O=C(NC(=S)N1CCOCC1)c1ccc([N+](=O)[O-])cc1	17%	44%	?	-1	-6%	8.9µM*
CC(C)(C)c1ccc(-c2n[nH]c(=S)n2C2CCCC2)cc1	.	16%	2%	.	?	7.9µM*
Cc1ccc2cccc(NC(=O)c3ccc(-c4cc(Cl)ccc4Cl)o3)c2n1	.	14%	-14%	.	-7%	-9%[59 µM]
Cc1ccccc1CNC(=O)C1CCCCN1S(=O)(=O)c1ccc(F)cc1 (stereo unspecified)	.	34%	13%	.	9%	-1%[59 µM]
COc1ccccc1N1CCN(C(=O)CSc2nc3ccccc3[nH]2)CC1	.	4%	-4%	.	-7%	7.9µM*
Nc1nc(SC2c3cccc4cccc(c34)C2NS(=O)(=O)c2ccccc2)n[nH]1 (stereo unspecified)	-4%	?	?	4	-22%[57.1 µM]	3.2µM*
COc1ccc(Cl)cc1NCCC(O)c1ccc(F)cc1 (stereo unspecified)	.	-1%	?	26	?	35µM*
CCOc1cc(C(=O)NC(=S)Nc2ccc(Cl)c(C(=O)O)c2)cc(OCC)c1OCC	-1%	-4%	-26%	-30	?	40µM*
O=C(c1cccs1)N1CCN(S(=O)(=O)c2cccs2)CC1	0%	15%	.	-4	1%	-2%
COc1cc(-c2nnc(SCC(=O)c3ccccc3)o2)cc(OC)c1OC	-6%	5%	-6%	.	-14%	-40%
CN(C)CCCn1c2c(c(SCC(=O)Nc3cccc4ccccc34)nc1=O)CCCC2	-2%	19%	3%	4	-5%	40µM*
SMILES	L3MBTL1 block	HP1b binding inh	BAZ2B block	PI5P4Ka inh	JMJD2A Tudor inh	G9a inh
COC(=O)c1ccc(NS(=O)(=O)c2ccc3[nH]c4c(c3c2)CCCC4)cc1	.	-21%	71µM*	.	?	?
C[C@@H]1CN(Cc2nc(-c3ccc(Cl)cc3)no2)C[C@H](C)O1	?	46%	-2%	9	5%	.
CCC(c1nnc(SCC(=O)NCCc2ccc(Cl)cc2Cl)o1)N(C)C (stereo unspecified)	2%	11%	-4%	-3	-11%	40µM*
C[C@]12C=CC(=O)C=C1CCC1C2C(=O)C[C@]2(C)C1CC[C@]2(O)C(=O)CO (stereo partly specified)	.	.	.	.	.	-11%[2.33 µM]
CCOc1ccc(C(=O)COC(=O)Cc2n[nH]c(=O)c3ccccc23)cc1	-7%	21%	9%	0	-2%	-37%
O=C(NC(=S)Nn1cnnc1)c1ccccc1Cl	.	-23%	?	-7	-21%	14µM*
COC(=O)[C@]1(C)N[C@H](CN(C)S(=O)(=O)c2ccc(C)cc2)[C@@H]2C(=O)N(C)C(=O)[C@@H]21	8%	20%	.	0	79µM*	.
Cc1nc2cc(N)ccc2n1C1CCCCC1	-13%	21%	?	0	-35%	14µM*
C#CCOCCOCCOCCNc1nc(N2CCN(C(=O)[C@H](CCCCN)n3cc(CN)nn3)CC2)nc(N2CCN(C(=O)[C@H](CCCCN)n3cc([C@@H](N)[C@H](C)CC)nn3)CC2)n1	9%	29%	.	2	-35%	.
COc1cc(OC)c2c(C)cc(=O)oc2c1C(CCN1CCOCC1)c1ccc(N(C)C)cc1 (stereo unspecified)	.	?	40µM*	2	50µM*	-4%[12.7 µM]
CCN(CC)CCSc1nc2ccccc2c(=S)n1-c1ccccc1	.	?	?	-17	50µM*	?
CCC(C(=O)O)N1C(=O)/C(=C/C(C)=C/c2ccccc2)SC1=S (stereo unspecified)	-27%	?	?	-2	?	?
O=C(C1=C(O)C(=O)N(Cc2ccco2)C1c1cccs1)c1cccs1 (stereo unspecified)	0%	35%	?	-7	-4%[57.1 µM]	?
O=C(O)c1ccc(NC(=S)NC(=O)c2cncc(Br)c2)cc1	-7%	-1%	?	-10	-8%	40µM*
CCOC(=O)c1c(-c2ccc(C)cc2)csc1NC(=O)c1cc(=O)c2ccc(C)cc2o1	.	15%	-3%	.	-7%	-20%[59 µM]

Screens from PubChem.
